# Measurements reported in PubChem BioAssay (EPA / NIEHS).
# Calls of active or inactive are those of the source. Rule for the calls: active = hit-call score of the fitted dose curve at least 0.9, where 1 is the maximum; inactive = score below 0.9.
# Read-out: Plasminogen activator inhibitor-1 (PAI1), SERPINE1 (gene 5054)
# Test: BSK_KF3CT_PAI1: BioMAP Diversity Plus: KF3CT Assay for Plasminogen activator inhibitor-1 (PAI1) Biomarker Activity (AID 2284252)
# Settings: primary human keratinocytes with fibroblasts
# Experimental: BSK_KF3CT is a cell-based, multiplexed-readout assay that uses keratinocytes and foreskin fibroblasts, a human skin primary cell co-culture, with measurements taken at 24 hours after chemical dosing in a 96-well plate.BSK_KF3CT_PAI1 is an assay component measured in the BSK_KF3CT assay. It measures PAI-1 antibody related to regulation of gene expression using ELISA technology.Data from the assay component BSK_KF3CT_PAI1 was analyzed at the endpoint, BSK_KF3CT_PAI1, in the positive analysis fitting direction relative to DMSO as the negative control and baseline of activity. Using a type of binding reporter, gain or loss-of-signal activity can be used to understand protein changes. To generalize the intended target to other relatable targets, this assay endpoint is annotated to the 'cytokine' intended target family, where the subfamily is 'plasmogen activator inhibitor'.
# The levels of cell surface (or secreted, indicated by the prefix "s") biomarker endpoints were measured by ELISA. Overt cytotoxicity to cells in confluent adherent cultures (all systems other than the BT system) was assessed by measuring total protein levels using sulforhodamine B (SRB) staining in parallel cultures at the time of biomarker measurements, indicated as SRB endpoints. For proliferation assays for adherent cell types, individual cell types are cultured at sub-confluence and relative cell numbers quantified by SRB staining at time points optimized for each system (48 h: 3C and CASM3C systems; 72 h: BT and HDF3CGF systems; 96 h: SAg system). SRB was performed by staining cells with 0.1% SRB after fixation with 10% TCA and reading wells at 560 nm.Viability and proliferation of PBMC (T cells) was quantified by Alamar Blue reduction for the SAg and BT systems. For PBMC viability (referred to as PBMC Cytotoxicity within the assay endpoint names), cells were plated (75,000/well in a 96-well plate) and then chemical samples added for 1 h before addition of activators, SEB and TSST-1 (20 ng/mL final concentration each). Cells were incubated for 90 h. Then, Alamar Blue (20 uL/well) (Invitrogen, Cat DAL1100) was added for 6 h, and the plates were read with a fluorescence microplate reader at 546/580 nm (excitation/emission). For PBMC proliferation, cells were plated and activated as above but incubated for only 16 h prior to addition of Alamar Blue. Plates were read after 6 h.
row,SMILES,outcome
1,FC(F)(F)C(F)(F)C(F)(F)C(F)(F)C(F)(F)C(F)(F)I,inactive
2,OCCC(F)(F)C(F)(F)C(F)(F)C(F)(F)F,inactive
3,O=C(Cl)C(F)(F)C(F)(F)C(F)(F)C(=O)Cl,inactive
4,C[Si](C)(C)C(F)(F)C(F)(F)C(F)(F)F,inactive
5,OC(O)(C(F)C(O)(O)C(F)(F)F)C(F)(F)F,inactive
6,FC(F)=C(F)C(F)(F)C(F)(F)C(F)(F)C(F)(F)C(F)(F)C(F)(F)F,inactive
7,NCC(F)(F)C(F)(F)C(F)(F)C(F)(F)F,inactive
8,FC(F)(F)COC(OCC(F)(F)F)OCC(F)(F)F,inactive
9,FC(F)C(F)(F)COCC1CO1 (stereo not given),inactive
10,O=S(=O)(O)CCC(F)(F)C(F)(F)C(F)(F)C(F)(F)C(F)(F)C(F)(F)F,inactive
